Assay outcomes from PubChem.
Rows were chosen to be rich in hits. Some 3.2% of all compounds tested hit in one or more screens of this group.
Nrf2 activator: activators of Nrf2 (ARE) signaling. 410,000 compounds, 0.31% hits. Potency, µM (titrated, usually from 46.1 µM), without a hit: top-dose activation, most hits filed as activators. AREc32 ARE-luciferase reporter (MCF7-derived line), luminescence, 24 h; note: potency is the fitted concentration of half-maximal effect; % of control where 0% means no effect; nearly all actives have a fitted effect of over 65% in size
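AREc32 cells carrying an ARE-driven firefly luciferase reporter were seeded at 1000 cells/well in OPTI-MEM with 5% FBS, then exposed to compound for 24 hr at 37 deg C. Luminescence was read with Steady-Glo after 30 min at RT.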
A549 viability: counter-screen for Nrf2 inhibitors: cytotoxicity in A549 cells; Potency, µM (highest dose often 46 µM), for inactives: at the top dose activity change, negative = cytotoxicity, most hits filed as inhibitors; A549 ARE-Fluc cells, CellTiter-Fluor viability, 18-24 h; 390,000 compounds, 0.16% hits; note: potency is the fitted concentration of half-maximal effect; % is set by controls: 0 for no effect and ±100 for the full control effect
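Cytotoxicity counterscreen: CellTiter-Fluor fluorescence was measured in A549 ARE_Fluc cells after 18-24 h of compound exposure in a concentration series. The subsequent BugLite luminescent read reports ARE-luciferase activity.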
IL2 activator: activates IL-2 in a cell-based reporter assay; activation, % (series mostly up to about 46 µM); IL-2 activation reporter assay, cell-based qHTS; stimulated with anti-CD3/CD4/CD28 beads; in transgenic mouse T cells; 360,000 compounds, 0.065% hits; in the data active = activation above about 50%; inconclusive = mostly about 30% to 49%; note: 0% is about no effect
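Unstimulated transgenic mouse T cells, 750 per well, received compound and, after 60 minutes, anti-CD3/anti-CD4 bead plus anti-CD28 stimulation. EGFP and DsRed were quantified after 18 hours.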
p53 reactivator: mutant p53 re-activation in reporter cells | Potency, µM (top dose mostly 92.2 µM), for inactives: at the highest dose activity change, positive = activation, hits mostly activators | 320,000 compounds, 0.063% hits | AID 504706 | H1299 p53-A138V BP100-luciferase reporter, luminescence, 24 h; note: potency is the fitted concentration of half-maximal effect; % of control where 0% means no effect; nearly all actives have a fitted effect of over 45% in size
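p53-null H1299 cells stably carrying temperature-sensitive p53-A138V and a BP100-luciferase reporter were pinned with compounds (4-point, 1:5 series) and held 24 hrs at 37 deg C. Luminescence was read 10 min after detection reagent.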
Nrf2 block: blocks Nrf2 signaling. A549 ARE-Fluc reporter, luciferase luminescence, 18-24 h. Potency, µM (titrated, usually from 46 µM), inactives show at the highest dose activity change, negative = inhibition, usual class: inhibitors. 360,000 compounds, 2.1% hits; note: potency is the fitted concentration of half-maximal effect; % is set by controls: 0 for no effect and ±100 for the full control effect; nearly all actives have a fitted effect of over 60% in size
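Cells were seeded and rested 2 h, then exposed to compounds for 18-24 h. CellTiter-Fluor was read first as a viability measure. BugLite was added 15 min before the final luminescent read of ARE-luciferase activity in A549 cells.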
BRCA1 expr act: BRCA1 expression activation | MCF7-BRCA1-FFLuc reporter, luminescence, 48 h; response scale: scaled: vehicle 0%, 10 µM genistein 100% | Potency, µM (doses to about 46.1 µM), for the others: at the top dose activation, actives largely listed as activators | 380,000 compounds, 1.1% hits | AID 624202; note: potency is the fitted concentration of half-maximal effect; nearly all actives have a fitted effect of over 80% in size
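48 h compound treatment of MCF7-BRCA1-FFLuc cells (phenol-red free MEM, 37 °C), then 15 min with luciferase substrate and luminescence imaging.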
* = called active by the depositor; ? = inconclusive; · = no result given; ! = not confirmed by another sample; [ ] = remark or other dose. Unless noted, calls come from the whole dose curve; as a rule, active = well fitted curve in the direction sought with a large enough effect; inconclusive = small, poorly fitted or top-dose-only effect, or another doubt; inactive = no such curve, though single readings can be large; an effect the other way counts as inactive or inconclusive.

SMILES | Nrf2 activator | A549 viability | IL2 activator | p53 reactivator | Nrf2 block | BRCA1 expr act
COc1ccc(N2CCN(c3c4c(nc5nncn35)CCC4)CC2)cc1 | 0% | 2% | · | · | 21µM* | ·
CC(=O)N1CCN(c2ccc(NCc3ccc(F)cc3)cc2)CC1 | 3% | -3% | -2 | 10% | ? | 27%
COc1ccc(NC(=O)Nc2cccc(C)n2)c(OC)c1 | 0% | 0% | -2 | 6% | -19% | 89%
C/C(=N\NC(=O)c1ccoc1C)c1ccccc1 | 2% | -1% | -3 | 9% | ? | 4µM*
CC(C)NC(=O)c1cccc2c(-c3ccc(F)c(F)c3)coc12 | 2%[9.22 µM] | · | 0 | · | · | 1µM*
COc1ccc(-c2cc(C(F)(F)F)nc(SCCC(=O)Nc3c(C)cccc3C)n2)cc1 | 1% | -12% | · | · | -19% | 5%
CC(C)(C)NC(=O)C1C(c2ccc(C(F)(F)F)cc2)=Nc2ccccc2N1C(=O)c1cccc2ccccc12 (centres undefined) | · | · | 0 | · | · | ·
N#Cc1cnc2nc(SCc3ccccc3)nn2c1 | 3% | -2% | -1 | ? | ? | 3.5µM*
COc1ccc(C(=O)/C=C/Nc2cc(C)on2)cc1 | -1% | -8% | 0 | ? | ? | 3.2µM*
CCNc1nc(NCc2ccccc2)nc(SCC(=O)Nc2ccccc2)n1 | 4% | -16% | -3 | -9% | 23µM* | -48%
CCOC(=O)CSc1nc2ccc(NC(=O)CSc3nnnn3Cc3ccccc3)cc2s1 | 0% | -6% | -2 | -4% | 15% | -2%
CCc1cc2c(=O)c(-c3nc4ccccc4n3C)c(C)oc2c(CN(CC)CC)c1O | 0% | -6% | 0 | 2% | 4% | -1%
CCOC(=O)Cc1csc(NC(=S)NC(=O)c2ccc(C)cc2)n1 | -3% | -10% | -5 | -64% | 2.1µM* | -83%
O=c1cc(COc2ccccc2[N+](=O)[O-])nc2sccn12 | 8.9µM* | -3% | -2 | 10% | 4% | -17%
Cc1ccc(Cl)cc1N1CCN(C(=O)c2sc3nc4n(c(=O)c3c2C)CCC4)CC1 | -1% | 11% | · | · | 4% | ·
O=C(Nc1ccc(CN2CCCCC2)cc1)Nc1ccccc1Cl | 4% | 0% | 1 | -5% | 2% | 7.1µM*
O=C(C1CCC(Cn2c(=O)c3sccc3n(Cc3ccccc3)c2=O)CC1)N1CCCCC1 (centres undefined) | 3% | 6% | · | · | 13% | ·
CCc1cccc(C)c1NC(=O)CCCn1nc(C)c2sc3ccccc3c2c1=O | 0% | 6% | · | · | ? | ·
CC1(C)N=C(SCC(=O)Nc2ccc(Cl)cc2)C(c2ccc(Cl)cc2)=N1 | 16% | ? | -1 | -15% | 26µM* | -55%
Cc1ccc(S(=O)(=O)N(C)Cc2nc(-c3ccccc3)oc2C)cc1 | 4% | 9% | · | · | · | ·
COc1cc(OC)nc(NC(=S)NC(=O)c2ccccc2)n1 | 11µM* | 25% | 0 | -2% | 11% | -48%
O=C(O)c1ccc(CNc2ncnc3nc[nH]c23)cc1 | · | 8% | · | · | 6% | 0%
C(=Cc1c[nH]c2ccccc12)c1ccc2ccccc2n1 | 10% | -18% | 0 | · | ? | -75%
COc1cccc(N=C2SC(C(=O)Nc3ccc(F)cc3)CC(=O)N2C)c1 (centres undefined) | 0% | ? | -1 | -1% | 21µM* | -12%
CNCCCOc1ccc2c(c1)CCC2 | 3% | -3% | 1 | -5% | -7% | 11µM*
SMILES | Nrf2 activator | A549 viability | IL2 activator | p53 reactivator | Nrf2 block | BRCA1 expr act
Cc1ccc(Cl)c(N/C=C/C(=O)c2ccccc2)c1 | ? | -4% | 0 | 40µM* | ? | 50%
NC(=O)NC(=O)COC(=O)CCCSc1nc2ccccc2s1 | -2% | -1% | 1 | -10% | ? | -23%
Cc1nc2ccccc2n1CC(=O)NC(C)C1CC2CCC1C2 (centres undefined) | 0% | -17% | 0 | -6% | 5.2µM* | -36%
COc1cccc2cc(CC(=O)c3ccccc3)c(=O)oc12 | 4% | 0% | 0 | 12% | 10% | 10µM*
COc1ccc(OCCn2nnc3sc4c(c3c2=O)CCC(C(C)(C)C)C4)cc1 (centres undefined) | 0% | -9% | · | · | 5% | ·
COc1ccc(-n2ncc(C(=O)Nc3ccc4c(c3)OCO4)c2C2CCN(C(=O)OC(C)(C)C)CC2)cc1 | 5% | -19% | · | · | ? | ·
O=C1c2cccc(OCc3ccc(F)cc3)c2CCN1Cc1ccc(F)cc1 | 0% | -5% | 0 | -3% | 16µM* | -52%
CCCCN1C(C(=O)c2ccccc2)=C(OC(=O)CC)c2ccccc2S1(=O)=O | -3% | ? | · | · | 21µM* | ·
COc1ccc(CCNC(=O)c2cc3cc(Cl)ccc3nc2N)cc1OC | 3% | · | -1 | · | · | -40%
O=C(C=Cc1cccs1)c1cccs1 | 22µM* | 0% | -1 | · | 1% | 4%
CN(Cc1cccc(F)c1)C(=O)c1cccc(S(=O)(=O)N2CCN(Cc3ccccc3)CC2)c1 | -1% | -12% | -5 | 0% | ? | -31%
Brc1ccc(-c2nnc(-c3cccnc3)o2)cc1 | 9% | 1% | -4 | · | ? | 4.5µM*
Cc1ccc(S(=O)(=O)Nc2cccc3c2O[C@H](CN(C)C(=O)Nc2ccc(C(F)(F)F)cc2)[C@@H](C)CN([C@H](C)CO)C3=O)cc1 | 4% | -18% | 0 | -8% | 18µM* | -32%
Cc1nn(-c2ccccc2)cc1C(=S)Nc1ccccc1 | 3% | -2% | 0 | ? | 30% | 7.9µM*
CCOc1cc(/C=N/NC(=O)Nc2ccccc2)ccc1O | 9% | ? | 4 | 11% | 13% | 11µM*
O=S(=O)(c1ccccc1)C1(S(=O)(=O)c2ccccc2)CCCC1 | 0% | -12% | 4 | 10% | -22% | 8%
Cc1ccc(NC(=O)c2cc3ccccc3oc2=O)cc1S(=O)(=O)N(C)C | -2% | 1% | -1 | -5% | ? | -75%
NC1=C(Br)C(=O)c2ncccc2C1=O | -2% | 16µM* | -5 | · | 10µM* | -86%
CCOC(=O)[C@H]1O[C@@H]1C(=O)N[C@@H](CC(C)C)C(=O)NCCC(C)C | 5% | 21µM* | 1 | · | 10% | 24%
CCOC(=O)c1ccc(NC(=O)CSc2nc(=O)n(CCN3CCOCC3)c3c2CCC3)cc1 | 4% | 0% | 1 | -2% | 18µM* | -42%
O=C(c1cccc(S(=O)(=O)N2CCCCC2)c1)N1CCCCC1 | 0% | -10% | -3 | 3% | -4% | -3%
Cc1cc(C(=O)CSc2ncccn2)c(C)n1-c1cccc(F)c1 | 0% | -3% | 1 | ? | ? | ?
CCCCc1ccc(-n2nc3ccc(NC(=O)c4cc5ccccc5o4)cc3n2)cc1 | 4% | 10% | · | · | -10% | ·
Cc1ccccc1CNC(=O)C1CCCN(c2nnc(-n3c(C)ccc3C)s2)C1 (centres undefined) | ? | 11% | · | · | -4% | 19%
